Values without a mark were called inactive. Results filed as inconclusive are left out. Where a call stands in place of a potency, no number is given. Activity calls are given as the source filed them. Unless noted, calls follow the shape of the dose curve; as a rule, active = well fitted curve in the direction sought with a large enough effect in the repeat runs; inconclusive = weak or mixed curves; inactive = no such curve, though single readings can be large; an effect the other way counts as inactive or inconclusive.
Tests used:
[1] = qHTS assay to identify small molecule agonists of the hypoxia (HIF-1) signaling pathway - cell viability counter screen (AID 1224844; calls by dose curve; also: nearly all actives have a fitted effect of over 50% in size; also: potency is read from the fitted curve at half-maximal effect)
Procedure, shortened: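 Same wells as the HIF-1 reporter screen; ME-180 cells carrying HRE-bla, 17 hr treatment at 37C; CellTiter-Glo luminescence read after 30 min at room temperature.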

[2] = qHTS assay to identify small molecule agonists of H2AX (AID 1224845; active = well fitted activation curve with a large enough effect in the signal ratio in the repeat runs, not every such curve was filed as active; the % refers to the signal ratio)
Procedure, shortened: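 Wild-type CHO-K1 cells plated overnight, then exposed 3 hr at 37C to compounds at 15 concentrations (0.76% DMSO). Lysed, then HTRF anti-pH2AX(S139)-cryptate/anti-H2AX-d2 detection after 24 hr at room temperature; emissions 665 and 620 nm.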

[3] = qHTS assay to identify small molecule agonists of the hypoxia (HIF-1) signaling pathway (AID 1224846; active = well fitted activation curve with a large enough effect in the signal ratio in the repeat runs, not every such curve was filed as active; the % refers to the signal ratio)
Procedure, shortened: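 In ME-180 cells bearing an HRE-bla construct, 17 h treatment with DMSO-dissolved compounds at 37C was followed by CCF4-AM loading to quantify reporter induction.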

[4] = qHTS assay to identify small molecule agonists of H2AX - cell viability counter screen (AID 1224847; calls by dose curve; also: nearly all actives have a fitted effect of over 30% in size; also: potency is read from the fitted curve at half-maximal effect)
Procedure, shortened: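 Compounds tested at 15 concentrations were incubated 3 hr at 37C with wild-type CHO-K1 cells; cellular ATP-based luminescence (CellTiter-Glo) indicated viability.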

[5] = qHTS assay to identify small molecule antagonists of the estrogen related receptor (ERR) signaling pathway from Tox21 library (AID 1224848); also: nearly all actives have a fitted effect of over 50% in size; also: potency is read from the fitted curve at half-maximal effect
Procedure, shortened: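 First, 2,000 ERR cells per well were plated and held 6 h at 37 C/5% CO2. Next, compounds in DMSO were pinned in and left 18 h at 37 C. Finally, ONE-Glo was added and luminescence read after 30 min at room temperature.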

[6] = qHTS assay to identify small molecule agonists of the estrogen related receptor (ERR) signaling pathway from Tox21 library (AID 1224849; calls by dose curve; also: nearly all actives have a fitted effect of over 15% in size); settings: ERR reporter cell line, ONE-Glo luciferase, 18 h; at 92.4 µM (top of the series) unless noted
Procedure, shortened: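 Reporter cells (ERR, NTP source) treated with Tox21 10K compounds 18 h, 37 C. Readout: ONE-Glo luminescence, 30 min RT.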

[7] = qHTS RealTime-Glo MT Cell Viability Assay in HepG2 cells - 24 hour (AID 1224867); also: nearly all actives have a fitted effect of over 50% in size; also: potency is read from the fitted curve at half-maximal effect
Procedure, shortened: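 Compound treatment began 5 h after plating HepG2 cells (600/well) with NanoLuc luciferase and prosubstrate. Plates stayed at 37 C for 40 h; luminescence was captured at six time points, 0 h through 40 h.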

[8] = A CellTox Green Cytotoxicity Assay to monitor cytotoxicity in HEK293 cells - 0 hour (AID 1224869); also: nearly all actives have a fitted effect of over 50% in size
Procedure, shortened: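 Homogeneous no-lysis format: HEK293 cell suspension mixed with CellTox Green reagent, seeded, incubated 5 h at 37 C/5% CO2, then dosed by pintool with compound in DMSO.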

[9] = qHTS RealTime-Glo MT Cell Viability Assay in HepG2 cells - 40 hour (AID 1224870); also: nearly all actives have a fitted effect of over 50% in size; also: potency is read from the fitted curve at half-maximal effect
Procedure, shortened: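 HepG2 cells mixed with RealTime-Glo MT reagents (NanoLuc plus cell-permeant prosubstrate) were seeded at 600 cells/well, incubated 5 h at 37 C/5% CO2, then pinned with compounds in DMSO; nonlytic luminescence tracked viability during 40 h treatment.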

[10] = qHTS RealTime-Glo MT Cell Viability Assay in HEK293 cells - 32 hour (AID 1224868); also: nearly all actives have a fitted effect of over 50% in size; also: potency is read from the fitted curve at half-maximal effect
Procedure, shortened: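 Quantitative high-throughput screen of the Tox21 10K library in HEK293: cells and RealTime-Glo reagents plated together, compound added at 5 h, luminescence monitored through 40 h at 37 C.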

| Structure (SMILES) | Potency [1] | Potency [2] | outcome [3] | Potency [4] | Potency [5] | activity change, positive = activation [6] | Potency [7] | Potency [8] | Potency [9] | Potency [10] |
| --- | --- | --- | --- | --- | --- | --- | --- | --- | --- | --- |
| Cc1cc(O)c(C)c(C)c1O | inactive | inactive | inactive | inactive | inactive | 2.57% [at 42.5 µM] | inactive | inactive | inactive | – |
| COC(=O)[C@H]1[C@H]2C[C@@H]3c4[nH]c5cc(OC)ccc5c4CCN3C[C@H]2C[C@@H](OC(=O)/C=C/c2ccc(O)c(OC)c2)[C@@H]1OC | inactive | inactive | inactive | inactive | 10.6 µM (active) | -35.3% [at 42.5 µM] | inactive | – | inactive | – |
| Cc1ccccc1N=C(N)Nc1ccccc1C | inactive | inactive | inactive | inactive | inactive | -3.25% | inactive | inactive | inactive | inactive |
| NC(=O)c1ccncc1 | inactive | inactive | inactive | inactive | inactive | 6.51% | inactive | – | inactive | – |
| c1ccc(C[n+]2cccc3ccccc32)cc1 | inactive | inactive | inactive | inactive | 48.6 µM (active) | -48.3% | inactive | inactive | inactive | – |
| O=C1C(=O)c2ccccc2C(O)=C1C1CCC(c2ccc(Cl)cc2)CC1 (stereo not drawn) | inactive | inactive | inactive | inactive | 10.6 µM (active) | 0.683% [at 42.5 µM] | inactive | inactive | inactive | inactive |
| CCCCCC[C@@H](O)C/C=C\CCCCCCCC(=O)OCC(O)CO (stereo partly drawn) | inactive | inactive | inactive | inactive | inactive | -2.03% | inactive | inactive | inactive | inactive |
| CC(=O)Oc1ccc([N+](=O)[O-])cc1CCl | 49 µM (active) | inactive | inactive | inactive | inactive | -12.3% | inactive | inactive | inactive | – |
| NCCNCCO | inactive | inactive | inactive | inactive | inactive | 0.838% | inactive | inactive | inactive | inactive |
| CCCCC(CC)CN (stereo not drawn) | inactive | inactive | inactive | inactive | inactive | 2.45% | inactive | inactive | inactive | inactive |
| C=C(C)C(=O)OCCOCCOC(=O)C(=C)C | inactive | inactive | inactive | inactive | inactive | 6.4% | inactive | inactive | inactive | – |
| C/C=C/C=C/C=O | 48.6 µM (active) | inactive | inactive | inactive | inactive | 4.86% | inactive | inactive | inactive | – |
| CCC1(CO)COCOC1 | inactive | inactive | inactive | inactive | inactive | 7.78% | inactive | inactive | inactive | inactive |
| CC(CN(C)C)C(C)(O)Cc1ccc(Cl)cc1 (stereo not drawn) | inactive | inactive | inactive | inactive | inactive | 9.4% [at 42.5 µM] | inactive | inactive | inactive | inactive |
| N#CCc1ccc(Cl)cc1Cl | inactive | inactive | inactive | inactive | inactive | 0.109% | inactive | inactive | inactive | inactive |
| CC(C)=CC(=O)C=C(C)C | inactive | inactive | inactive | inactive | inactive | 0.257% | inactive | inactive | inactive | inactive |
| CC(C)C=O | inactive | inactive | inactive | inactive | inactive | 0.557% | inactive | inactive | inactive | inactive |
| C[C@H]1c2cccc(O)c2C(O)=C2C(=O)[C@]3(O)C(O)=C(C(N)=O)C(=O)[C@@H](N(C)C)[C@@H]3[C@@H](O)[C@@H]21 | inactive | inactive | inactive | inactive | 18.8 µM (active) | -33.4% [at 42.5 µM] | inactive | – | inactive | inactive |
| O=C1Cc2cc(Cl)ccc2N1 | inactive | inactive | inactive | inactive | inactive | 0.547% [at 42.5 µM] | inactive | – | inactive | inactive |
| CCCCCCCC/C=C\CCCCCCCCO | inactive | inactive | inactive | inactive | inactive | 4.79% | inactive | inactive | inactive | inactive |
| Cc1c(C)c2c(c(C)c1OC(=O)CCC(=O)OCCO)CC[C@@](C)(CCC[C@H](C)CCC[C@H](C)CCCC(C)C)O2 | inactive | inactive | inactive | inactive | – | -48.8% [at 42.5 µM] | inactive | inactive | inactive | inactive |
| C[C@H]1C[C@H](O)c2ccsc2S1(=O)=O | inactive | inactive | inactive | inactive | inactive | 5.62% [at 42.5 µM] | inactive | inactive | inactive | inactive |
| OC1(c2ccccc2)CCNCC1 | inactive | inactive | inactive | inactive | inactive | 5.89% [at 42.5 µM] | inactive | inactive | inactive | inactive |

| Structure (SMILES) | Potency [1] | Potency [2] | outcome [3] | Potency [4] | Potency [5] | activity change, positive = activation [6] | Potency [7] | Potency [8] | Potency [9] | Potency [10] |
| --- | --- | --- | --- | --- | --- | --- | --- | --- | --- | --- |
| CCCCCCC(C)(C)C(=O)O | inactive | inactive | inactive | inactive | – | -23% | inactive | inactive | inactive | inactive |
| C[C@@]12CCC[C@H]1[C@@H]1CC[C@H]3C[C@@H](O)CC[C@]3(C)[C@H]1CC2 | inactive | inactive | inactive | inactive | inactive | -6.1% [at 42.5 µM] | inactive | inactive | inactive | inactive |
| CN1CCCC(n2nc(Cc3ccc(Cl)cc3)c3ccccc3c2=O)CC1 (stereo not drawn) | 21.3 µM (active) | inactive | inactive | inactive | – | -15.1% [at 42.5 µM] | – | – | – | 9.52 µM (active) |
| CCOC(=O)/C=C/C(=O)OCC | inactive | inactive | inactive | inactive | inactive | 6.14% | inactive | inactive | inactive | inactive |
| O=C(O)c1ccc(OCCCOc2ccc(C(=O)O)cc2)cc1 | inactive | inactive | inactive | inactive | inactive | 7.07% [at 42.5 µM] | inactive | inactive | inactive | inactive |
| CC(=O)OCC(=O)NCCCOc1cccc(CN2CCCCC2)c1 | inactive | inactive | inactive | inactive | inactive | 4.2% [at 42.5 µM] | inactive | inactive | inactive | inactive |
| O=c1[nH]c2ccc(Cl)cc2o1 | inactive | inactive | inactive | inactive | inactive | 4.04% | inactive | – | inactive | inactive |
| CC(CO)CO | inactive | inactive | inactive | inactive | inactive | 0.194% | inactive | inactive | inactive | inactive |
| CC(=O)Nc1ccc(C)cc1C | inactive | inactive | inactive | inactive | inactive | 0.262% | inactive | inactive | inactive | inactive |
| C(=C\c1ccccc1)/c1ccccc1 | inactive | inactive | inactive | inactive | inactive | – | inactive | inactive | inactive | inactive |
| CC1(C)[C@H](C(=O)O)N2C(=O)C[C@H]2S1(=O)=O | inactive | inactive | inactive | inactive | inactive | 5.98% [at 42.5 µM] | inactive | inactive | inactive | inactive |
| Cc1[nH]cnc1CN1CCc2c(c3ccccc3n2C)C1=O | inactive | inactive | inactive | inactive | inactive | -18.3% [at 42.5 µM] | inactive | inactive | inactive | inactive |
| FC(F)(F)c1ccccc1Cl | inactive | inactive | inactive | inactive | inactive | -2.05% | inactive | inactive | inactive | inactive |
| O=C=Nc1ccc(Cl)c(Cl)c1 | inactive | inactive | inactive | inactive | 26.9 µM (active) | -41% | inactive | inactive | inactive | inactive |
| CC(C)C[C@H](NC(=O)[C@H](CCc1ccccc1)NC(=O)CN1CCOCC1)C(=O)N[C@@H](Cc1ccccc1)C(=O)N[C@@H](CC(C)C)C(=O)[C@@]1(C)CO1 | 0.213 µM (active) | inactive | inactive | inactive | 0.0596 µM (active) | -67.1% [at 42.5 µM] | 0.0674 µM (active) | inactive | 0.0239 µM (active) | 0.0379 µM (active) |
| CC(O)c1ccccc1 (stereo not drawn) | inactive | inactive | inactive | inactive | inactive | 5.42% | inactive | inactive | inactive | inactive |
| CCCCCCCCCI | inactive | inactive | inactive | inactive | inactive | 3.18% | – | inactive | 25 µM (active) | inactive |
| N#CCCN(CCO)CCO | inactive | inactive | inactive | inactive | – | – | inactive | inactive | inactive | inactive |
| Cc1ccccc1S | inactive | inactive | inactive | inactive | – | – | inactive | inactive | inactive | inactive |
| C=CC(C)(CCC=C(C)C)OC(=O)CC(C)C (stereo not drawn) | inactive | inactive | inactive | inactive | – | – | inactive | – | inactive | inactive |
| c1ccc2c(c1)CCc1ccccc1N2 | inactive | inactive | inactive | 101 µM (active) | – | – | inactive | inactive | inactive | inactive |
| CC(C)(C)C(=O)C(=O)O | inactive | inactive | inactive | inactive | – | – | inactive | inactive | inactive | – |

Source: PubChem BioAssay (Tox21)
